IL-1B inflam inh: qHTS for Inhibitors of Inflammasome Signaling: IL-1-beta AlphaLISA Primary Screen | THP-1 LPS/ATP IL-1B secretion, AlphaLISA, 16 h; stronger effect = lower value | activity change, % at 57.5 µM | actives 4.7% (n = 360,000); in the data active = activity change below about -50%; inconclusive = mostly about -30% to -49%; also: % is scaled to controls: 0 for no effect and ±100 for the full control effect
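Secreted IL-1B measured by AlphaLISA bead assay after 16 h compound exposure of THP-1 cells; compounds (final up to 57.5 uM) added 1 h before LPS (250 ng/mL) and ATP (1.25 mM) stimulation; lower signal means less secretion.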
DRD3 antagonist: qHTS of D3 Dopamine Receptor Antagonist: qHTS; AID 652054, 2013; D(3) dopamine receptor (Homo sapiens), P35462; max response, negative = inhibition, %; actives 2.5% (n = 360,000); D3R cells, DiscoveRx beta-arrestin luminescence, antagonist mode; stronger effect = lower value; in the data active = max response below about -50%; inconclusive = no clear call, values can overlap the other calls; also: % is scaled to controls: 0 for no effect and ±100 for the full control effect
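Cells expressing the human receptor were seeded at 1500 cells/well, incubated overnight at 37 degrees C in 5% CO2, then exposed to library compounds with dopamine controls for 90 minutes at 37 degrees C before luminescent detection.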
DT40 TDP1 CPT: qHTS for Inhibitors of human tyrosyl-DNA phosphodiesterase 1 (TDP1): qHTS in cells in presence of CPT; AID 686979, 2013; Potency, µM (titrated, usually from 46.2 µM), for the others: at the highest dose activity change, negative = growth inhibition, usual class: inhibitors; chicken DT40 Tdp1-/-;hTDP1 cells + 20 nM CPT, ATP luminescence, 48 h; actives 12% (n = 420,000); also: potency is read from the fitted curve at half-maximal effect; % is scaled to controls: 0 for no effect and ±100 for the full control effect; nearly all actives have a fitted effect of over 55% in size
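Cell growth measured by CellTiter-Glo luminescence after a minimum 48 h, 37 C compound exposure with 20 nM CPT in Tdp1-knockout DT40 cells stably expressing hTDP1, seeded 400/well; qHTS titration format.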
DRD3 agonist: qHTS of D3 Dopamine Receptor Agonist: qHTS. D3R DiscoveRx beta-arrestin cells, luminescence, 90 min. D(3) dopamine receptor (Homo sapiens), P35462. actives 0.58% (n = 410,000). max activation, %; in the data active = max activation above about 30%; also: 0% is about no effect
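Cells at 1500/well, incubated overnight, then treated with pinned compounds (dopamine as control) for 90 min at 37 degrees C. DiscoveRx reagent added for 30 - 60 minutes at room temperature; luminescence read.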
TDP1 cell noCPT: qHTS for Inhibitors of human tyrosyl-DNA phosphodiesterase 1 (TDP1): qHTS in cells in absence of CPT | Potency, µM (titrated, usually from 46.2 µM), inactives show at the highest dose activity change, negative = growth inhibition, usual class: inhibitors | DT40 Tdp1-/- hTDP1 cells, no CPT, ATP luminescence, 48 h | actives 15% (n = 420,000); also: potency is read from the fitted curve at half-maximal effect; % is scaled to controls: 0 for no effect and ±100 for the full control effect; nearly all actives have a fitted effect of over 55% in size
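Cells were dispensed at 400 per well, compounds added by pin tool, plates incubated ≥48 hr at 37 °C, then CellTiter-Glo added for 30 min at room temperature before luminescence reading. Line: DT40 Tdp1-/- complemented with hTDP1; camptothecin omitted.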
ClpP mod: qHTS Assay for Activators of ClpP | purified B. subtilis ClpP, FRET peptide cleavage, 20 min | Potency, µM (doses to about 57.5 µM), inactives show at the top dose activity change, negative = active | ATP-dependent Clp protease proteolytic subunit (Bacillus subtilis (strain 168)), P80244 | actives 1.9% (n = 340,000); active = well fitted falling curve with a large enough effect; inconclusive = small, poorly fitted or top-dose-only effect; inactive = no such curve, though single readings can be large or run the other way; also: potency is read from the fitted curve at half-maximal effect; the source files actives as falling curves though it sought activators and does not explain the sign; nearly all actives have a fitted effect of over 65% in size
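FRET quenching reversal measured ClpP activation: 10 microg/mL B. subtilis ClpP at pH 8 with the FRET-FV decapeptide, read at 430 nm after 320 nm excitation. The 20-min minus 0-min signal was scaled between DMSO/no-enzyme wells and ADEP (5.8 microM final).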
Active calls of the source: *; u = inconclusive; x = no result given. Hits are enriched below; roughly 21% of the tested compounds scored in any of these assays. Unless noted, calls follow the shape of the dose curve; as a rule, active = well fitted inhibition curve with a large enough effect; inconclusive = small, poorly fitted or top-dose-only effect; inactive = flat fitted curve, though single readings scatter.

SMILES	IL-1B inflam inh	DRD3 antagonist	DT40 TDP1 CPT	DRD3 agonist	TDP1 cell noCPT	ClpP mod
CCOc1ccccc1NS(=O)(=O)c1ccc(N2CCCCS2(=O)=O)cc1	x	x	u	-11	u	-22%
COc1ccccc1N1CCN(Cc2ccc(Br)o2)CC1	6	-81*	-7%	-11	-27%	-4%
COc1cc(NC(=O)c2cnc(N)s2)cc(C(=O)Nc2cccc(C(F)(F)F)c2)c1	56	16	u	0	18µM*	-8%
COc1cccc(CNc2nc3cc(-c4ccccc4)sc3c(=O)n2C)c1OC	-4	14	16µM*	-5	29µM*	u
S=C(NCCc1ccccn1)Nc1cc(Cl)cc(Cl)c1	-77*	-2	-27%	-5	-16%	x
Cc1cccc(OCC(=O)Nc2c(C(=O)N3CCN(c4ccccc4)CC3)oc3ccccc23)c1	x	x	u	-4	23µM*	-21%
Cc1ccc2nc(N3CCC(C(=O)NCc4ccc(F)cc4)CC3)[nH]c2c1	x	x	u	-7	u	-2%
Cc1nc2nc(SCC(=O)c3cccc([N+](=O)[O-])c3)[nH]c2cc1Br	3	0	u	-3	18µM*	-1%
COc1ccccc1-n1c(SCC(=O)NCC2CCCO2)nc2c([nH]c3ccccc32)c1=O (centres undefined)	-9	-57*	-15%	-19	-2%	-19%
COC(=O)c1cc(Br)ccc1NC(=O)CSCc1c(C)noc1C	37	3	u	-2	u	-3%
CC(=O)Nc1ccc(S(=O)(=O)N2CCC(C(=O)NCc3ccncc3)CC2)cc1	15	18	5%	13	-3%	x
S=C(c1cn(CCOc2ccccc2)c2ccccc12)N1CCCC1	-21	4	18µM*	-1	20µM*	1%
CN(Cc1ccccc1)C(=O)CN1C(=O)NC2(CCCCCCC2)C1=O	0	11	-15%	7	u	u
CNc1cc(-c2ccccc2CN(C)C)ncn1	x	x	-7%	x	-9%	x
Cc1[nH]c2ccccc2c1C(c1ccccc1)c1ccc(Cl)s1 (centres undefined)	x	x	u	-24	u	-5%
CCCCn1nnnc1C(c1cc2ccccc2o1)N(C)Cc1ccccc1 (centres undefined)	16	10	u	5	23µM*	1%
C=CCN(CC=C)Cc1cc(=O)oc2ccc3ccccc3c12	0	15	16µM*	1	16µM*	u
CCO[C@@H]1OC(C(=O)N2CCN(Cc3ccccc3)CC2)=C[C@H](c2ccc(Br)cc2)[C@H]1CCCO	-22	u	u	-54	23µM*	-1%
COc1ccccc1CN(C)C(=O)C(c1ccccc1)c1ccccc1	-82*	-15	16µM*	-13	13µM*	-1%
COc1ccc(CCNC(=O)c2ccc(Cl)cc2Cl)cc1	-27	13	u	-4	-11%	1%
Cc1ccc(NC(=O)Cn2c(=O)ccc3cc(S(=O)(=O)N4CCC(C)CC4)ccc32)cc1Cl	x	x	12µM*	-7	6.5µM*	-27%
O=C(CCN1C(=O)/C(=C/c2ccccc2Cl)SC1=S)N1CCOCC1	-112*	1	5.2µM*	0	3.7µM*	1%
CS(=O)(=O)N1CCC2(CCCN(c3ccccn3)C2)CC1	x	x	-25%	x	-26%	x
CN(C)CCNC(=O)Nc1ccc(F)cc1F	1	3	5%	3	0%	x
COCCN(C(=O)C(C)C)c1nnc(-c2cccc(C)c2)s1	-53*	4	-6%	-1	-21%	-5%
SMILES	IL-1B inflam inh	DRD3 antagonist	DT40 TDP1 CPT	DRD3 agonist	TDP1 cell noCPT	ClpP mod
O=C(c1ccc2c(c1)OCO2)c1cn(Cc2ccc(F)cc2)c2ccccc2c1=O	x	x	u	-5	u	-6%
CC(C)Cn1c(=O)c2ccccc2n2c(CCC(=O)NCc3ccc(Cl)cc3)nnc12	x	x	u	9	-22%	-1%
CC(C)c1cc(C(C)C)c(S(=O)(=O)NC(c2ccccn2)C23CC2C3)c(C(C)C)c1 (centres undefined)	22	11	u	5	16µM*	-24%
CSCC[C@H](NC(=O)[C@@H]1Cc2ccccc2CN1)C(=O)Nc1ccc2c(c1)OCO2	-9	-14	-28%	-8	13%	-2%
Cc1ccc(C)c(OCC(O)CN2CCC(C)CC2)c1C (centres undefined)	24	u	u	-14	21µM*	0%
Clc1cccc(Cl)c1CO/N=C/c1c(-c2ccccc2)nc2n1CCS2	-15	-19	18µM*	-6	21µM*	25µM*
Cc1cc(C(=O)N2CCCC(C)(C(=O)NS(=O)(=O)C3CC3)C2)n(C(C)(C)C)n1 (centres undefined)	0	13	8.2µM*	2	5.2µM*	-1%
CC1(NC(=O)c2ccccc2)CCN(CCCc2ccccc2)C1=O (centres undefined)	6	10	3.7µM*	4	4.6µM*	2%
COc1ccc(CNC(=O)CCn2ccc3cc(S(=O)(=O)N4CCCC4)ccc32)cc1	0	-8	-10%	3	0%	-2%
Cc1cc(C(=O)CS(=O)(=O)c2ccc(Cl)cc2)cc(C)c1O	12	4	0%	-1	u	1%
COc1ccc(N2CCN(C(=O)c3ccccc3NS(=O)(=O)c3ccccc3)CC2)cc1	-10	-8	6%	-5	-13%	28µM*
Cc1ccccc1S(=O)(=O)N1[C@@H](c2ccccc2)C(C(=O)O)=CC[C@H]1c1ccc(Cl)cc1	13	-56*	-9%	-30	-10%	1%
COCCCNC(=O)Nc1ccc(F)cc1F	23	2	2%	4	-10%	-1%
O=C(N/N=C/c1cc(Cl)cc([N+](=O)[O-])c1O)c1cc(-c2ccccn2)nc2ccccc12	131	-61*	6.5µM*	-20	15µM*	1%

Compound activity as filed in PubChem BioAssay.
